Results on 12 compounds are retold here after PubChem BioAssay (NCATS).

Molecules are shown by their SMILES. Records with an inconclusive call do not appear. Where a call stands in place of a potency, no number is given. Activity calls are given as the source filed them. The call rests on the fitted dose curve; in most records, active means well fitted inhibition curve with a large enough effect; inconclusive means small, poorly fitted or top-dose-only effect; inactive means no such curve, though single readings can be large or run the other way.

In the test the target is Retinaldehyde dehydrogenase 3 (Homo sapiens) (UniProt P47895). The test can be described thus: qHTS for Inhibitors of the Aldehyde Dehydrogenase Family (ALDH1A3) Primary screen (AID 2061315). The settings on record: ALDH inhibition qHTS; series mostly up to 56 µM.
On to `COC1C(CO)OC(n2cnc3c(=O)[nH]cnc32)C1O` (configuration not stated), for which the Potency result is “inactive”.

Consider `CC1OC(OC2C(OC3C(O[C@H]4CC[C@@]5(C)C(CC[C@]6(C)C5CC=C5C7CC(C)(C)CC(O)[C@]7(C)CC[C@]56C)C4(C)C)OC(C(=O)O)C(O)C3O)OCC(O)C2O)C(O)C(O)C1O` (some centres not stated), for which the Potency result is “inactive”. Still for that read-out and setting: with `CC(=O)N1c2ccccc2C2(O)CC3C(=O)NC(CC(C)C)C(=O)N3C12` (configuration not stated) the entry was “inactive”. For the compound `C/C=C/C=C/C=C/C(=O)O[C@@H]1C=C(CO)C(O)(C(=O)OC)[C@@]2(C)CCCC(C)(C)C12` (some centres not stated), the Potency entry is “inactive”. Same read-out and setting: with `COC(=O)C1=CO[C@@H](O[C@@H]2O[C@H](CO)[C@@H](O)[C@H](O)[C@H]2O)C2C1CC(O)C2C` (some centres not stated) the entry was “inactive”; with `O=C1NC(Cc2c[nH]c3ccccc23)C(=O)NC1Cc1cnc[nH]1` (configuration not stated), “inactive”; with `C=C1CCC2C(C)(C)C(O)CCC2(C)C1CCC(C)CCOC(C)=O` (configuration not stated), “inactive”. For the compound `C1CCC[C@H]2CCCN3CC[C@@H](CCCCCC[C@@H]4CCCN5CC[C@@H](CC1)O[C@@H]45)O[C@@H]23`, the activity change, negative = inhibition was -7.72% [at 0.092 µM] (inactive). As for `CC(=O)O[C@H]1CC[C@]2(C)[C@H]3CC[C@]4(C)Oc5oc(C)cc(=O)c5C[C@H]4[C@]3(C)CC[C@H]2C1(C)C`, the Potency result was “inactive”. Same read-out and setting: for `C=CC(C)(O)CC[C@H]1C(=C)CCC2[C@](C)(C(=O)O)CCC[C@@]21C` (some centres not stated) the value was “inactive”; for `COC(=O)C(CC1(OC(=O)C(C)C)c2ccccc2N2C(=O)C(C)(C)N(O)C21)n1cnc2ccccc2c1=O` (configuration not stated), “inactive”. Still for that read-out and setting: with `CC1CCC2(C(=O)OC3OC(CO)C(O)C(O)C3O)CCC3(C(=O)O)C(=CCC4C5(C)CCC(OC6OC(C)C(O)C(O)C6O)C(C)(C)C5CCC43C)C2C1C` (configuration not stated) the entry was “inactive”.
